# Experimental data published in ChEMBL document CHEMBL3433997, “St. Jude Leishmania screening dataset” (2016).
# How the values were obtained:
# Type in all cases: functional
# [1] = target: Solute carrier family 2, facilitated glucose transporter member 1 (Homo sapiens) (UniProt P11166); assay: ST_JUDE_LEISH: Cytotoxicity at 2uM final concentration against transgenic Leishmania Mexicana promastigotes LmGLUT1 that are glucose transport deficient and complemented with the human glucose transporter GLUT1. Activity is measured by DNA content using SYBR green in vitro
# [2] = target: Hexose transporter 1 (Plasmodium falciparum) (UniProt O97467); assay: ST_JUDE_LEISH: Cytotoxicity at 2uM final concentration against transgenic Leishmania Mexicana promastigotes LmPfHT that are glucose transport deficient and complemented with the Plasmodium falciparum hexose transporter. Activity is measured by DNA content using SYBR green in vitro
# [3] = target: Glucose transporter (Leishmania mexicana) (UniProt O61059); assay: ST_JUDE_LEISH: Cytotoxicity at 2uM final concentration against transgenic Leishmania Mexicana promastigotes LmGT2 that are glucose transport deficient and complemented with the L. Mexicana glucose transporter 2. Activity is measured by DNA content using SYBR green in vitro
# Sequence of Solute carrier family 2, facilitated glucose transporter member 1 (Homo sapiens) (P11166 whole entry): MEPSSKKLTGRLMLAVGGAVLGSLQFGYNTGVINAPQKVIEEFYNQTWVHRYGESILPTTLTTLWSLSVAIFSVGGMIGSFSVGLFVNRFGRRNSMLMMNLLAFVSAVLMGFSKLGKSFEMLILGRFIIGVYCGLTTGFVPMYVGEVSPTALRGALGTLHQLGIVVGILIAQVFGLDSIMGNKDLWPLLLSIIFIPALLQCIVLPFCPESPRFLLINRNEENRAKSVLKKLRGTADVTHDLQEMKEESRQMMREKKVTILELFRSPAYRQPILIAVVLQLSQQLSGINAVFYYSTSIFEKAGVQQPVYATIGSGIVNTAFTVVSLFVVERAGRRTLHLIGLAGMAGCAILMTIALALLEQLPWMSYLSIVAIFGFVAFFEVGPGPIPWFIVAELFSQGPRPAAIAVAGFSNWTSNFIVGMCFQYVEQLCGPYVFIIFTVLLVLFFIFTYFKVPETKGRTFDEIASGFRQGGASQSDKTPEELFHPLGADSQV
SMILES,inhibition [1] [%],inhibition [2] [%],inhibition [3] [%]
COc1cc(F)c2ncc(Cl)c(CCN3CCC(NCc4ccc5c(c4)OCCO5)CC3)c2c1,41.6,54.6,68.8
CCOc1ccc(-c2nonc2NC(=O)c2ccccc2)cc1OCC,4.72,2.09,3.26
CO/C(=C\C=C\c1cc2cc(Cl)c(Cl)cc2[nH]1)C(=O)NCCCN1CCN(c2cccc(OCC(=O)Nc3ccccc3)c2)CC1,8.53,8.92,5.76
COc1ccc(CCN(C)CCOc2ccc(NC(=O)COc3ccc4sc5ccccc5c(=O)c4c3)cc2)cc1OC,3.46,4.33,1.11
C(=NN=c1cc[nH]c2ccccc12)c1ccncc1,3.99,4.32,3.95
O=C1CN(C(=O)CCC2CCCC2)C(c2ccc(F)cc2)c2cc(F)ccc2N1 (stereo not drawn),5.81,3.45,0.37
Cc1cc(NC(=O)c2ccc(S(=O)(=O)N(Cc3ccccc3)C(C)C)cc2)no1,3.7,3.18,3.77
N#Cc1ccc(N(CCNS(=O)(=O)c2cc(Br)c(Cl)s2)Cc2ccccc2C(F)(F)F)cc1C(F)(F)F,3.37,0.82,1.55
COc1cc2nc(NCCN3CCOCC3)n3nc(-c4ccccc4)nc3c2cc1OC,8.12,6.56,5.62
CCc1ccc(-n2cc(C(=O)c3cc(Br)ccc3O)cc(C#N)c2=O)cc1,3.35,3.08,2.28
c1ccc(CNCc2cccc(-c3ccc(-c4nc5ccccc5[nH]4)s3)c2)cc1,4.03,3.45,3.41
CC(C)Cn1c(Sc2ccc(C#N)c([N+](=O)[O-])c2)nnc1-c1ccc(N(C)C)cc1,-0.55,0.63,-4.37
CS(=O)(=O)c1ccc(-c2cnc(N)c(-c3cccc(CO)c3)c2)cc1,3.95,3.16,4.32
Cc1cc(-c2ccc3c(c2)CCN(CCC2CCC(NC(=O)/C=C/c4cccc(F)c4)CC2)CC3)on1 (stereo not drawn),2.32,0.47,3.42
c1cc(CNCC2CCCO2)cc(-c2cccc(-c3nc4ccccc4[nH]3)c2)c1 (stereo not drawn),1.58,1.76,-0.18
CCOC(=O)c1ccc(NCc2ccccn2)cc1,3.11,3.01,2.96
CC[C@H](C)[C@H](NC(=O)[C@H](CC1CCCCC1)[C@H](CC)N(O)C=O)C(=O)Nc1ccccn1,8.41,8.39,8.25
Cc1ccc(NC(=O)C(C)Sc2nnc(-c3ccccc3Br)[nH]2)cc1 (stereo not drawn),-1.5,-2.48,-0.33
COc1ccc(OCC(=O)Nc2cc(-c3nc4ccccc4[nH]3)ccc2Cl)cc1,6.17,6.14,3.14
O=C(Nc1cccc(Cl)c1)N(CCCn1ccnc1)Cc1csc(-c2ccc(CNCc3ccccc3)cc2)n1,5.54,3.76,4.27
Cc1cccc2nc(-c3cccc(-c4cccc(NC(=O)CCc5c[nH]cn5)c4)c3)[nH]c12,0.79,0.27,1.56
FC(F)(F)c1ccc2[nH]c(-c3ccc(-c4ccc(CNCC5CCCO5)cc4)s3)nc2c1 (stereo not drawn),-1.55,0.38,-1.62
CC1(C)N=C(N)N=C(N)N1OCc1cccc2c1ccc1ccccc12,0.96,2.76,0.32
OC(CNC1CCCCC1)Cn1c2ccccc2c2ccccc21 (stereo not drawn),9.36,7.72,3.35

SMILES,inhibition [1] [%],inhibition [2] [%],inhibition [3] [%]
c1ccc(-c2nc(NC3CCCCC3)cc(C3CC3)n2)nc1,1.84,1.91,1.62
O=C(/C=C/c1ccc(Cl)c(Cl)c1)NCCCCCN1CCCN(C(=O)Nc2ccc([N+](=O)[O-])cc2)CC1,1.18,1.11,4.07
Cc1ccc(-c2cc(C(=O)Nc3ccc(S(=O)(=O)N4CCCCC4)cc3)[nH]n2)c(O)c1,0.86,1.9,-0.53
O=c1cc(NCCCNCc2cc3ccccc3s2)[nH]c2ccccc12,4.89,6.01,3.82
CCN(CC)CCCNCc1ccc(-c2ccc(C(F)(F)F)cc2)cc1,5.63,2.78,-0.45
COc1cccc(NC(=O)Nc2cc(C)nc3ccccc23)c1,4.17,3.94,2.43
Clc1ccc(CNc2ccnc(NCc3cccnc3N3CCCC3)n2)c(Cl)c1,12.9,7.88,3.44
Cc1ccc(CCC(C)NCC(O)c2cccc(Cl)c2)cc1 (stereo not drawn),12.8,13.1,11.1
CCCCCN1CCCCC(NS(=O)(=O)c2ccc(C(=O)Nc3ccc(C(F)(F)F)cc3)cc2)C1 (stereo not drawn),0.12,2.98,-1.53
C=CCOC(=O)N1CCC(CNCc2cccc(-c3cccc(-c4nc5cc(F)ccc5[nH]4)c3)c2)C1 (stereo not drawn),1.39,0.9,-0.93
Cc1cc2nc(-c3cc(Br)ccc3O)c(-c3cc(Br)ccc3O)nc2cc1C,-1.26,-1.38,-1.13
Cc1cc(N[C@@H](CC(C)C)C(=O)NCCc2ccccc2)nc(NCCc2ccc(F)cc2)n1,-0.03,0.66,-1.31
COc1ccc(-c2nnc(Sc3ccc(C#N)c([N+](=O)[O-])c3)n2CC(C)C)cc1,0.96,3.46,1.92
Cc1ccccc1CNc1noc(-c2sccc2Br)n1,-2.66,-1.49,-1.5
CCCCCC(C)N/C(=N/c1cccc(Cl)c1Cl)Nc1ccc(C#N)cc1O (stereo not drawn),5.91,4.59,2.7
CC(=O)Nc1cc(C(=O)Nc2cccc(-c3csc(-c4nc5ccccc5[nH]4)c3)c2)ccc1C,10.5,9.84,9.18
COc1cc(C)nc2ccc(NC(=O)Nc3ccccc3[N+](=O)[O-])cc12,2.28,0.56,1.8
CC(C)NC(=O)c1cccc(-c2ccc(OCCN3CCCC3c3cc4ccccc4[nH]3)cc2)c1 (stereo not drawn),1.77,3.47,-1.97
Cc1cc(O)c(-c2ccc(Sc3ccc(Cl)cc3)cc2)c(C)n1,-0.64,3.32,-4.88
O=C(NCC1CC1)C1Cc2c([nH]c3ccc(Br)cc23)C2(CCN(CCc3ccccc3)CC2)N1 (stereo not drawn),1.43,-0.28,1.33
CCn1c(-c2nonc2N)nc2c(-c3ccccc3)ncc(OCCCCNCCc3ncc[nH]3)c21,-0.2,-0.76,-0.64
Cc1nc2ccc(-c3nc4cc(N)ccc4[nH]3)cc2[nH]1,-2.46,10,1.44
O=C(NCCCCN1CCC(c2ccc3ccccc3c2O)CC1)c1ccc(NC(=O)c2ccc(Cl)cc2)cc1,-0.08,1.46,0.92
CC(C)(C)OC(=O)N1CCN(c2ccccc2NC(=O)c2cccc(C(F)(F)F)c2Oc2ccc(F)cc2)CC1,-1.41,0.7,0.52

SMILES,inhibition [1] [%],inhibition [2] [%],inhibition [3] [%]
Cc1cccc2nc(-c3ccc(-c4ccc(CN5CCCCC5CO)cc4)cc3)[nH]c12 (stereo not drawn),27.8,31.6,19.5
O=C(Nc1ccnc(N2CCCN(Cc3cccc(O)c3)CC2)c1)c1ccc(F)cc1,2.79,0.77,4.83
O=C(/C=C/c1ccc(Cl)c(Cl)c1)NCCCCCN1CCC(NC(=O)c2ccc(F)cc2F)CC1,-3.32,5.55,-1.5
O=C1C(c2ccccc2)=C(Nc2ccc([N+](=O)[O-])cc2)c2ccccc21,6.69,9.53,2.14
CCC[C@@H]([C@@H](CC1CCCCC1)C(=O)N[C@@H](CCOC(=O)NCC)C(=O)Nc1nccs1)N(O)C=O,8.61,10.3,9.7
CCCCCC1c2[nH]c3ccccc3c2CCN1C(=O)OCc1ccccc1 (stereo not drawn),7.38,6.98,7.22
O=C(NC1CCC1)C1CCN(C(c2ccc(Cl)cc2)c2ccc(Cl)cc2)CC1,-0.62,1.93,-0.82
CN(Cc1ccc(-c2ccc(C(F)(F)F)cc2)cc1)C(=O)Cn1c(CCc2cccc(F)c2F)cc(=O)c2ccc(OCC3CCCN3C)cc21 (stereo not drawn),3.87,3.45,4.42
O=C(CNc1ccc(Cl)c(S(=O)(=O)N2CCCC2)c1)Nc1ccc(Br)cc1F,-2.34,1.47,1.03
O=C(NCCCCN1CCC(c2cccc3ccccc23)CC1)c1ccc(-c2ccc(C(F)(F)F)cn2)cc1,2.62,3.84,1.69
c1cc(CNCc2ccc3c(c2)OCO3)cc(-c2cccc(CNc3ccc4ncccc4c3)c2)c1,0.81,1.4,-0.38
NC1CCN(c2nc(NCCCc3ccc(O)cc3)nc(NCc3ccccc3-c3ccc(C(F)(F)F)cc3)n2)CC1,1.49,2.87,3.83
O=C(Nc1ccc(-c2cccc(-c3nc4cc(C(F)(F)F)ccc4[nH]3)c2)cc1)c1ccoc1,4.69,3.58,3.22
Cc1c(Oc2ccc(-n3ccnc3)cc2)ncnc1N1CCC2(CC1)CNCc1ccccc12,10.5,8.76,2.5
Cc1cc(N[C@@H](Cc2ccccc2)C(=O)NCCOc2ccccc2)nc(NCc2ccccc2C)n1,7.28,7.01,4.21
CC(O)C1CCCCN1C(=O)c1cccc(-c2cccc(-c3nc4ccccc4[nH]3)c2)c1 (stereo not drawn),0.78,0.15,-0.24
Cc1c2ccc(N(C)c3ccnc(Nc4ccc5c(c4)nc(NC(C)C)n5C)n3)cc2nn1C,0.46,1.01,-1.42
CC(C)(C)c1ccc(NC(=O)c2cccc(CN3CCCN(Cc4ccc(F)cc4)CC3)c2)cc1,3,2.6,1.15
CC(C)CNCc1cccc(-c2ccc(CN(CCCN3CCN(C)CC3)C(=O)/C=C/c3ccccc3)cc2)c1,2.92,3.29,3.9
COc1cccc(NC(=O)[C@H](C)n2c(=O)[nH]c3ccccc3c2=O)c1,10.9,14.1,7.45
COc1cc(NC(=O)CCCN2CCN(c3cccc(Cl)c3Cl)CC2)ccc1N1CCN(C(C)C)CC1,-2.72,0.8,-0.51
O=C(Nc1ccc([N+](=O)[O-])cc1Cl)c1cc2ccccc2cc1O,0.6,1.59,1.3
CC(=O)N(C)C1CCN(Cc2ccc(-c3cccc(-c4nc5cc(F)ccc5[nH]4)c3)cc2)C1 (stereo not drawn),1.27,-0.26,1.68
